The text below walks through data of PubChem BioAssay (NCATS).

In assay [1] the target is Cytochrome P450 3A7 (Homo sapiens) (UniProt P24462). Kind of assay: Cytochrome P450 family 3 subfamily A member 7 (CYP3A7) small molecule antagonists: luciferase biochemical qHTS assay (AID 1963596). Further: on the % scale 0 is the no-effect control and ±100 the full control effect; nearly all actives have a fitted effect of over 40% in size. The essentials:
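Luminescence read-out (relative luminescence units) after 20 min with detection reagent, which stops the reaction. Enzyme, proluciferin substrate and compound preincubated 10 min, RT; NADPH regeneration system then started 1 h reaction. Ketoconazole as positive control.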
Background: Quantitative high-throughput screening tests each substance at several concentrations.

A short description of assay [2]: Viability qHTS for spleen associated tyrosine kinase inhibitor (SYKi) naive MV4-11 cells (AID 1963823). Further: nearly all actives have a fitted effect of over 40% in size. Further: potency means the concentration at half of the fitted maximal effect. In outline: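 Cells: MV4-11, SYK inhibitor naive, 500 per well. Treatment: library compounds, 72 hr, 37 C, 5% CO2. Read-out: CellTiter-Glo luminescence after 10 min RT.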
A short description of assay [3]: Viability qHTS for spleen associated tyrosine kinase inhibitor (SYKi) drug resistant MV4-11 cells (AID 1963824). Further: nearly all actives have a fitted effect of over 35% in size. Further: potency means the concentration at half of the fitted maximal effect. The essentials: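 SYK inhibitor-resistant MV4-11 AML cells, 500 per well, added to predispensed compounds and incubated 72 hr at 37 C, 5% CO2. Viability measured by CellTiter-Glo luminescence after 10 min at room temperature.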
Assay [4] is described as follows: Quantitative highthroughput screen to assess conditional lethalithy of NOMO1 cells grown in RPMI1640 with untreated serum (RPMI+s) (AID 1963876). Further: nearly all actives have a fitted effect of over 35% in size. Further: potency means the concentration at half of the fitted maximal effect.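 On Viability: 100% = DMSO wells and 0% = empty wells without cells.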 The essentials: (§1)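 Each medium arm—HPLM with 10% dialyzed FBS, or RPMI1640 with 5 mM glucose and 10% untreated or dialyzed FBS—was screened against an 11-point, 3-fold compound titration for 48 h at 37 °C, with CellTiter-Glo luminescence as endpoint.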

Assay [5] in a line: Quantitative highthroughput screen to assess conditional lethalithy of NOMO1 cells grown in RPMI1640 with dialyzed fetal bovine serum (RPMI+ds) (AID 1963877). Further: nearly all actives have a fitted effect of over 30% in size. Further: potency means the concentration at half of the fitted maximal effect.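 On Viability: series mostly up to about 46 µM; 100% = DMSO control wells and 0% = empty wells.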 In outline:
as §1

Assay [6] is described as follows: Quantitative highthroughput screen to assess conditional lethalithy of NOMO1 cells grown in Human Plasma-Like Medium with dialyzed fetal bovine serum (HPLM+ds) (AID 1963878). Further: nearly all actives have a fitted effect of over 35% in size. Further: potency means the concentration at half of the fitted maximal effect.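 On Viability: 100% = DMSO wells and 0% = empty wells on each plate.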 In outline:
as §1

Assay [7] in a line: Quantitative highthroughput screen to assess conditional lethalithy of P12 Ichikawa cells grown in RPMI1640 with dialyzed fetal bovine serum (RPMI+ds) (AID 1963880). Further: nearly all actives have a fitted effect of over 35% in size. Further: potency means the concentration at half of the fitted maximal effect.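 On Viability: 100% = DMSO wells and 0% = empty wells on each plate.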 As to conditions: Potency: P12-Ichikawa viability. The essentials:
as §1

Assay [8] can be described thus: Quantitative highthroughput screen to assess conditional lethalithy of P12 Ichikawa cells grown in RPMI1640 with untreated serum (RPMI+s) (AID 1963881). Further: nearly all actives have a fitted effect of over 35% in size. Further: potency means the concentration at half of the fitted maximal effect.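 On Viability: series mostly up to about 46 µM; 100% = DMSO wells and 0% = empty wells without cells.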 As to conditions: Potency: viability. The essentials: as §1
Assay [9] is described as follows: Quantitative highthroughput screen to assess conditional lethalithy of SEM cells grown in Human Plasma-Like Medium with dialyzed fetal bovine serum (HPLM+ds) (AID 1963882). Further: nearly all actives have a fitted effect of over 35% in size. Further: potency means the concentration at half of the fitted maximal effect. On Viability: series mostly up to about 46 µM. The essentials: as §1
A short description of assay [10]: Quantitative highthroughput screen to assess conditional lethalithy of SEM cells grown in RPMI1640 with dialyzed fetal bovine serum (RPMI+ds) (AID 1963884). Further: nearly all actives have a fitted effect of over 35% in size. Further: potency means the concentration at half of the fitted maximal effect.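 On Viability: series mostly up to about 46 µM; 100% = DMSO control wells and 0% = empty wells without cells.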 The essentials:
as §1

Assay [11] is described as follows: Cellular viability qHTS for adrenocortical cancer (ACC) cell line SW-13 (AID 1963989).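 Further: cells grown in serum-free medium with ITS supplement; on the % scale 0 is the no-effect control and ±100 the full control effect; nearly all actives have a fitted effect of over 65% in size.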 Particulars: SW-13 ACC cells viability, CellTiter-Glo, 48 h; activity (max response): stronger effect = lower value. The essentials: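 Compound titrations (up to 46 uM final, in DMSO) were applied to SW-13 cells for 48 h at 37C/5% CO2. Reading used CellTiter-Glo after 20 min at room temperature; fitted curves yielded IC50 and efficacy.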

Assay [12] is described as follows: Cellular viability qHTS for adrenocortical cancer (ACC) cell line NCI-H295R (AID 1963990).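 Further: 0% = DMSO only wells and -100% = full killing with cytotoxic reference compound; nearly all actives have a fitted effect of over 60% in size.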 In outline: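 Readout: CellTiter-Glo luminescence, 20 min RT. Exposure: 48 h, 37C/5% CO2. Cells: NCI-H295R, ITS-DMEM serum-free. Range: up to 46 uM. Analysis: 4PL fit, IC50 plus efficacy.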
Assay [13] can be described thus: Quantitative highthroughput screen to assess conditional lethalithy of P12 Ichikawa cells grown in Human Plasma-Like Medium with dialyzed fetal bovine serum (HPLM+ds) (AID 1963879). Further: nearly all actives have a fitted effect of over 35% in size. Further: potency means the concentration at half of the fitted maximal effect. On Viability: series mostly up to about 46 µM. Particulars: Potency: viability. In outline:
as §1

Assay [14] in a line: Quantitative highthroughput screen to assess conditional lethalithy of SEM cells grown in RPMI1640 with unreated serum (RPMI+s) (AID 1963883). Further: nearly all actives have a fitted effect of over 35% in size. Further: potency means the concentration at half of the fitted maximal effect.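 On Viability: 100% = DMSO wells and 0% = empty wells without cells.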 In outline:
as §1

Where “and” joins values, the source holds several entries; their conditions need not be identical. Identical values can stand only once. Records with an inconclusive call do not appear. More than one record can exist for a structure, and the calls need not agree. Calls of active or inactive are those of the source. The call rests on the fitted dose curve; in most records, active means well fitted curve in the direction sought with a large enough effect; inconclusive means small, poorly fitted or top-dose-only effect, or another doubt; inactive means no such curve, though single readings can be large; an effect the other way counts as inactive or inconclusive.

Chain of Cytochrome P450 3A7 (Homo sapiens) (P24462 whole entry, looked up): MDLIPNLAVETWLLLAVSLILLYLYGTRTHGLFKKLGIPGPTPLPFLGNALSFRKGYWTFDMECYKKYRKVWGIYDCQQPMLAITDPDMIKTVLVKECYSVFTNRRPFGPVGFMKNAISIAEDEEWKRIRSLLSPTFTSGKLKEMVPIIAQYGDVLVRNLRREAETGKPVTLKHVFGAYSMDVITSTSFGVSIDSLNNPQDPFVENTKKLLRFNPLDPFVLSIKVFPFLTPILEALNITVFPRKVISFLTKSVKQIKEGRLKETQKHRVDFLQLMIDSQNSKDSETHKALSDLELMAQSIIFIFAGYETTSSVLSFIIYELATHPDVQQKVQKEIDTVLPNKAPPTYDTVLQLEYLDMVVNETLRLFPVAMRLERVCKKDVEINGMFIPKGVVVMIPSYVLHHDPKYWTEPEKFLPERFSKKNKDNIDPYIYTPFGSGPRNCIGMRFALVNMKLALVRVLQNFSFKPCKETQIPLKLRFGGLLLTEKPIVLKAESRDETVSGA

For the compound `N#Cc1ccc(C(c2ccc(C#N)cc2)n2cncn2)cc1`, the Potency result in assay [1], in assay [2], in assay [3], in assay [4], in [5] and in assay [6] was “inactive” each time. Besides, the Potency entry in [7], in assay [8], in assay [9], in assay [10] and in assay [12] was “inactive” throughout. The activity (max response) in [11] was 2.79% (inactive).

On to `CC[C@H](NC(C)C)[C@H](O)c1ccc(O)c2[nH]c(=O)ccc12`, for which the Potency result in assay [1], in assay [3], in assay [4], in [5], in assay [6] and in assay [13] was “inactive” each time. For the same compound, the Potency result in assay [7], in [9], in [14], in assay [10] and in assay [12] was “inactive” in each case. In addition, the Potency entry in [2] is “inactive and 525 nM (active)”. Also, the activity (max response) in assay [11] is 3.1% (inactive) and 13.3% (inactive).

`Nc1nnc(-c2cccc(Cl)c2Cl)c(N)n1`: the Potency result in assay [1], in assay [2], in assay [3], in assay [4], in assay [5] and in [6] was “inactive” in each case. For the same compound, the Potency entry in [7], in assay [8], in assay [9], in [14] and in assay [10] was “inactive” throughout. In addition, the activity (max response) in [11] is 1.68% (inactive) and 0.0596% (inactive).

Take `C[C@H]1c2cccc(O)c2C(O)=C2C(=O)[C@]3(O)C(O)=C(C(N)=O)C(=O)[C@@H](N(C)C)[C@@H]3[C@@H](O)[C@@H]21`: the Potency entry in assay [1], in assay [4], in assay [5], in assay [6], in assay [13] and in [9] was “inactive” in each case. Besides, the Potency entry in assay [12] was “inactive”. The Potency result was “inactive and 16.6 µM (active)” in [2]; 14.8 µM (active) in assay [3]; 16600 nM (active) in assay [7]; 18700 nM (active) in assay [8]. The activity (max response) in assay [11] was -2.36% (inactive) and -5.39% (inactive).

In the case of `CC(=O)OCC(CCn1cnc2cnc(N)nc21)COC(C)=O`, the Potency entry in assay [1], in [2], in [3], in assay [4], in assay [5] and in assay [6] was “inactive” throughout. The Potency entry in assay [13], in assay [7], in assay [8], in [14], in assay [10] and in [12] was “inactive” in each case.

As to `CCOC(=O)C(C)(C)Oc1ccc(Cl)cc1`, the Potency entry in [1], in assay [2], in assay [3], in [4], in [5] and in assay [6] was “inactive” throughout. Further, the Potency entry in [13], in assay [7], in [8], in assay [9], in assay [14] and in assay [10] was “inactive” each time. Besides, the Potency entry in assay [12] is “inactive”. Besides, the activity (max response) in assay [11] was 0.705% (inactive) and -17.8% (inactive).

Regarding `Cc1cnc(CNC(=O)c2c(=O)c3ccc(N4CCCN(C)CC4)nc3n3c2sc2ccccc23)cn1`, the Potency result in assay [1], in [4], in assay [5], in [6] and in assay [13] was “inactive” in each case. The Potency is 841 nM (active) in [2], 1.68 µM (active) in assay [3], 10200 nM (active) in assay [7] and 2880 nM (active) in [14].

As to `COc1cc2ncnc(Nc3cc(Br)c(O)c(Br)c3)c2cc1OC`, the Potency result in [1], in [4], in assay [5], in assay [6], in assay [13] and in assay [7] was “inactive” each time. Moreover, the Potency entry in assay [8], in assay [9], in assay [14] and in assay [12] was “inactive” throughout. Also, the Potency was 11.8 µM (active) and 11.6 µM (active) in assay [2]; 13.2 µM (active) and 9.2 µM (active) in [3].

Regarding `NS(=O)(=O)c1cc2c(cc1Cl)NC(C(Cl)Cl)NS2(=O)=O` (stereo not given), the Potency result in assay [1], in assay [2], in assay [3], in [4], in [5] and in assay [6] was “inactive” throughout. For the same compound, the Potency entry in assay [13], in [7], in assay [8], in assay [9], in [14] and in assay [10] was “inactive” throughout. Further, the Potency entry in assay [12] was “inactive”. Besides, the activity (max response) in assay [11] is 15.1% (inactive) and 11.4% (inactive).

Turning to `CNS(=O)(=O)CCc1ccc2[nH]cc(C3CCN(C)CC3)c2c1`, the Potency entry in [1], in [2], in [3], in assay [4], in [5] and in [6] was “inactive” throughout. Moreover, the Potency result in [13], in assay [7], in assay [8], in assay [9], in [14] and in assay [10] was “inactive” throughout. For the same compound, the Potency entry in [12] is “inactive”. Also, the activity (max response) in [11] was -14.7% (inactive).

As for `Nc1nc(Cl)nc2c1ncn2[C@H]1C[C@H](O)[C@@H](CO)O1`, the Potency result in assay [1] and in assay [12] was “inactive” each time. For the same compound, the Potency in assay [2] is 93.4 nM (active); in [3], 0.148 µM (active); in assay [4], 209 nM (active); in assay [5] it was 148 nM (active); in [6], 132 nM (active); in [13], 209 nM (active). For the same compound, the Potency was 235 nM (active) in [7], 187 nM (active) in assay [8], 105 nM (active) in assay [9] and 105 nM (active) in [14].

As for `O=C(c1ccccc1)c1ccc2n1CCC2C(=O)O` (stereo not given), the Potency entry in assay [1], in assay [2], in [3], in assay [4], in assay [5] and in [6] was “inactive” each time. Also, the Potency result in assay [12] was “inactive”. The Potency was 2350 nM (active) in assay [13], 4180 nM (active) in assay [7], 3720 nM (active) in assay [8] and 4690 nM (active) in assay [10]. Also, the activity (max response) in assay [11] is 8.29% (inactive) and -6.52% (inactive).

Regarding `C1COC(NC(C2CC2)C2CC2)=N1`, the Potency result in assay [1], in assay [2], in assay [3], in assay [4], in assay [5] and in [6] was “inactive” each time. Further, the Potency entry in [13], in [8] and in assay [12] was “inactive” throughout. The activity (max response) in [11] is 14.7% (inactive) and 0.392% (inactive).

For the compound `Nc1nc(N)nc(-c2cc(Cl)ccc2Cl)n1`, the Potency entry in assay [1], in [2], in [3], in assay [4], in [5] and in [6] was “inactive” in each case. In addition, the Potency result in assay [13], in [7], in assay [8], in assay [10] and in assay [12] was “inactive” each time. The activity (max response) in assay [11] was 2.1% (inactive) and -6.28% (inactive).
